Results as given in article PMC11995724, “Antibiotic target discovery by integrated phenotypic and activity-based profiling of electrophilic fragments” (Cell chemical biology, 2025).
Screen size: about 3,200 compounds; about 110 (3.4%) showed an effect of 50% or more. For the sample, strong results were picked, then their nearest neighbours and some compounds at random.

These molecules were tested on T1, V. cholerae SAD30. Details: relative growth, OD600, LB; 25 µM; inhibitor.
T1 construct: SAD30
Parameters: species or system S. aureus MSSA476 (TSB) or V. cholerae SAD30 (LB); 384-well bacterial growth screen at 25 uM, OD600 relative to DMSO control

In order of falling “% of control remaining” value:
1. N#Cc1ccc(OC2CN(C(=O)CCl)C2)cc1 [5-K07, 4-{[1-(2-chloroacetyl)azetidin-3-yl]oxy}benzonitrile]  141.893%
2. CSc1ccccc1NC(=O)CN(C)C(=O)CCl [4-L03, 2-chloro-N-methyl-N-({[2-(methylsulfanyl)phenyl]carbamoyl}methyl)acetamide]  116.282%
3. Cn1ncc(C(=O)CCl)n1 [10-J10, 2-chloro-1-(2-methyl-2H-1,2,3-triazol-4-yl)ethan-1-one]  112.838%
4. C=CC(=O)N1CCCC(c2nc(N(C)C)no2)C1 (stereo not drawn) [3-A13, 1-{3-[3-(dimethylamino)-1,2,4-oxadiazol-5-yl]piperidin-1-yl}prop-2-en-1-one]  112.204%
5. Cc1cc(C(=O)CCl)c(C)n1CCc1cccs1 [10-F16, 2-chloro-1-{2,5-dimethyl-1-[2-(thiophen-2-yl)ethyl]-1H-pyrrol-3-yl}ethan-1-one]  110.189%
6. Cc1ccc(F)cc1NC(=O)CCl [4-O03, 2-chloro-N-(5-fluoro-2-methylphenyl)acetamide]  106.103%
7. CN(C)c1nc(N2CCOCC2)ncc1NC(=O)CCl [5-M22, 2-chloro-N-[4-(dimethylamino)-2-(morpholin-4-yl)pyrimidin-5-yl]acetamide]  105.916%
8. CCn1nc(C)c(CN(C)C(=O)CCl)c1C [5-A10, 2-chloro-N-[(1-ethyl-3,5-dimethyl-1H-pyrazol-4-yl)methyl]-N-methylacetamide]  104.907%
9. CCOc1ccc(C(=O)C(C)Cl)cc1 (stereo not drawn) [10-G06, 2-chloro-1-(4-ethoxyphenyl)propan-1-one]  103.331%
10. CCOc1ccc(-n2c(C)cc(C(=O)CCl)c2C)cc1 [10-K08, 2-chloro-1-[1-(4-ethoxyphenyl)-2,5-dimethyl-1H-pyrrol-3-yl]ethan-1-one]  98.9675%
11. CCn1cc(NC(=O)CCl)cn1.Cl [6-I15, 2-chloro-N-(1-ethyl-1H-pyrazol-4-yl)acetamide hydrochloride]  98.4359%
12. O=C(CCl)Nc1c(Cl)cc(Cl)cc1Cl [5-B16, 2-chloro-N-(2,4,6-trichlorophenyl)acetamide]  98.3503%
13. C=CC(=O)N1CCC(C(=O)N2Cc3ccc([N+](=O)[O-])cc3C2)CC1 [2-F04, 1-[4-(5-nitro-2,3-dihydro-1H-isoindole-2-carbonyl)piperidin-1-yl]prop-2-en-1-one]  98.2245%
14. C=CC(=O)NCc1ccc(S(=O)(=O)NC2CC2)cc1 [2-P19, N-{[4-(cyclopropylsulfamoyl)phenyl]methyl}prop-2-enamide]  96.8349%
15. O=C(CCl)NCCc1ccc(Cl)cc1Cl [6-M16, 2-chloro-N-[2-(2,4-dichlorophenyl)ethyl]acetamide]  96.0091%
16. C=CC(=O)Nc1ccc(S(=O)(=O)N(C)C)c(C)c1 [2-E06, N-[4-(dimethylsulfamoyl)-3-methylphenyl]prop-2-enamide]  93.4382%
17. O=S(=O)(CC=C(Cl)Cl)N1CCSSCC1 [10-P19, 5-(3,3-dichloroprop-2-ene-1-sulfonyl)-1,2,5-dithiazepane]  92.5774%
18. CSc1ccccc1NC(=O)CCl [4-E11, 2-chloro-N-[2-(methylsulfanyl)phenyl]acetamide]  92.3011%
19. C=CC(=O)N(CCC(N)=O)C1CCOc2ccccc21 (stereo not drawn) [3-F13, N-(2-carbamoylethyl)-N-(3,4-dihydro-2H-1-benzopyran-4-yl)prop-2-enamide]  92.0897%
20. CC(Cl)C(=O)NCC1CN(c2nncs2)CCO1 (stereo not drawn) [7-O03, 2-chloro-N-{[4-(1,3,4-thiadiazol-2-yl)morpholin-2-yl]methyl}propanamide]  90.798%
21. O=C(CCl)N1CC(Cc2ccc(F)cc2F)C1 [5-G20, 2-chloro-1-{3-[(2,4-difluorophenyl)methyl]azetidin-1-yl}ethan-1-one]  89.2718%
22. C=CC(=O)Nc1sc2c(c1C(N)=O)CCCCC2 [1-F21, 2-(prop-2-enamido)-4H,5H,6H,7H,8H-cyclohepta[b]thiophene-3-carboxamide]  88.1913%
23. CCn1nc(C)c(CNC(=O)CCl)c1C [7-P10, 2-chloro-N-[(1-ethyl-3,5-dimethyl-1H-pyrazol-4-yl)methyl]acetamide]  85.1148%
24. CC1CN(c2ccc(NC(=O)C(C#N)=Cc3ccco3)cc2)CC(C)O1 (stereo not drawn) [9-J09, 2-cyano-N-[4-(2,6-dimethylmorpholin-4-yl)phenyl]-3-(furan-2-yl)prop-2-enamide]  84.3644%
25. O=C(CCl)N(Cc1ccccc1)Cc1ccc(F)cc1 [5-I06, N-benzyl-2-chloro-N-[(4-fluorophenyl)methyl]acetamide]  81.2021%
26. CN(CCOc1ccc(Cl)cc1)C(=O)CCl [5-D16, 2-chloro-N-[2-(4-chlorophenoxy)ethyl]-N-methylacetamide]  80.0252%
27. C=CC(=O)N1CCC(F)CC1 [1-D14, 1-(4-fluoropiperidin-1-yl)prop-2-en-1-one]  79.2444%
28. CC(Cl)C(=O)N(C)CCOc1ccc(Cl)cc1 (stereo not drawn) [6-C12, 2-chloro-N-[2-(4-chlorophenoxy)ethyl]-N-methylpropanamide]  74.0165%
29. CC(Cl)C(=O)N(CCc1ccc(F)cc1F)C(C)C (stereo not drawn) [6-D18, 2-chloro-N-[2-(2,4-difluorophenyl)ethyl]-N-(propan-2-yl)propanamide]  71.5897%
30. N#CC(=Cc1cccc(O)c1)C(=O)Nc1ccc(N2CCOCC2)cc1 [8-I14, 2-cyano-3-(3-hydroxyphenyl)-N-[4-(morpholin-4-yl)phenyl]prop-2-enamide]  71.0401%
31. CCn1nc(C)c(C(=O)CCl)n1 [10-P08, 2-chloro-1-(2-ethyl-5-methyl-2H-1,2,3-triazol-4-yl)ethan-1-one]  40.2104%
32. O=C(CCl)Cc1ccc(F)cc1F [10-G17, 1-chloro-3-(2,4-difluorophenyl)propan-2-one]  31.4826%
33. CSc1cc(C(=O)CCl)ccc1NC(C)=O [10-H08, N-[4-(2-chloroacetyl)-2-(methylsulfanyl)phenyl]acetamide]  25.2484%
34. O=C(CCl)Cc1ccc(Cl)cc1Cl [10-A15, 1-chloro-3-(2,4-dichlorophenyl)propan-2-one]  22.1313%
35. O=C(CCl)Cc1ccc(F)cc1Cl [10-E19, 1-chloro-3-(2-chloro-4-fluorophenyl)propan-2-one]  21.0403%
36. CCOc1ccc(C(=O)CCl)cc1 [10-F12, 2-chloro-1-(4-ethoxyphenyl)ethan-1-one]  15.1179%
37. O=C(CCl)COc1ccc(Cl)cc1 [10-M17, 1-chloro-3-(4-chlorophenoxy)propan-2-one]  11.6891%
38. CCn1ncc(C(=O)CCl)n1 [10-E13, 2-chloro-1-(2-ethyl-2H-1,2,3-triazol-4-yl)ethan-1-one]  0%
39. N#Cc1ccc(C(=O)CCl)cc1 [10-F10, 4-(2-chloroacetyl)benzonitrile]  0%
